# Assay results as given in ChEMBL document CHEMBL1961873, “Compounds: GSK PKIS; Assays: Nanosyn kinase panel” (2012).
# Columns and labels:
# [1] = target: Ribosomal protein S6 kinase alpha-6 (Homo sapiens) (UniProt Q9UK32); settings: at 1 µM;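 note: each value is a mean inhibition of RSK4 from a GSK PKIS panel screen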
# [2] = target: T1, Serine/threonine-protein kinase Sgk1 (Homo sapiens) (UniProt O00141); settings: at 0.1 µM
# T1 sequence (whole entry): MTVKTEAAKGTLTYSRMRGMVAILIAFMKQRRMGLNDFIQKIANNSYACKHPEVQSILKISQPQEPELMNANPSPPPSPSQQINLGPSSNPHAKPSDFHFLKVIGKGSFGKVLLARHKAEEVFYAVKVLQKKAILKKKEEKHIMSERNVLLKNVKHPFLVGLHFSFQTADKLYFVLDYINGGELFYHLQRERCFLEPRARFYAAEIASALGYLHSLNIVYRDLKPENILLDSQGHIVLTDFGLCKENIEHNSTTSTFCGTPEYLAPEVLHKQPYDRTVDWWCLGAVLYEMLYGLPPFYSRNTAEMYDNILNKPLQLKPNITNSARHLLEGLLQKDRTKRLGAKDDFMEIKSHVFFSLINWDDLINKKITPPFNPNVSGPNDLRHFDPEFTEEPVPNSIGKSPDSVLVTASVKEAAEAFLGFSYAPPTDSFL
# [3] = target: T1, Serine/threonine-protein kinase Sgk1 (Homo sapiens); settings: at 1 µM
# [4] = target: T2, Serine/threonine-protein kinase Sgk2 (Homo sapiens) (UniProt Q9HBY8); settings: at 0.1 µM
# T2 sequence (whole entry): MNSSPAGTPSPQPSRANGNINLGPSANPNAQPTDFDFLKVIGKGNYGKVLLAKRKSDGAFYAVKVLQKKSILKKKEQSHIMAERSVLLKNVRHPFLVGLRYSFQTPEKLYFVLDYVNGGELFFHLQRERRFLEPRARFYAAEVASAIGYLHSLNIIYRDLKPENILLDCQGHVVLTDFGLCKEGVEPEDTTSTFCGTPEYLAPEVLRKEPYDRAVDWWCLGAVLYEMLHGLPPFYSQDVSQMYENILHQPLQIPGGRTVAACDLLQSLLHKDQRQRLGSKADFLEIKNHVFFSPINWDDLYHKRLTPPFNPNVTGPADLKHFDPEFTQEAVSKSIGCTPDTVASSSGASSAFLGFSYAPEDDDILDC
# [5] = target: T2, Serine/threonine-protein kinase Sgk2 (Homo sapiens); settings: at 1 µM
# [6] = target: T3, Serine/threonine-protein kinase Sgk3 (Homo sapiens) (UniProt Q96BR1); settings: at 0.1 µM
# T3 sequence (whole entry): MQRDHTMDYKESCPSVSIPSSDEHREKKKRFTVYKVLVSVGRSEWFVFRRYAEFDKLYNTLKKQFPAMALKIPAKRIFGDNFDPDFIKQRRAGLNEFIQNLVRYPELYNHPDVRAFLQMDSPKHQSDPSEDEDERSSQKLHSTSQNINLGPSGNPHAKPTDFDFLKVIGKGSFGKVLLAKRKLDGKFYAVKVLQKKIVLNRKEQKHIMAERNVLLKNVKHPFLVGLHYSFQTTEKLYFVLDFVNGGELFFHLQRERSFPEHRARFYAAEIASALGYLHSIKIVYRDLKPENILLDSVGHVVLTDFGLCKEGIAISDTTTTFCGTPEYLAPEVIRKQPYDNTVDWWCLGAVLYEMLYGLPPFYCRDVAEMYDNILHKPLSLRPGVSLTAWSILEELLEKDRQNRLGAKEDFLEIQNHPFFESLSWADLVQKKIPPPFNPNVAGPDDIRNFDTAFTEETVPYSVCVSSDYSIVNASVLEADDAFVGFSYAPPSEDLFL
# [7] = target: T3, Serine/threonine-protein kinase Sgk3 (Homo sapiens); settings: at 1 µM
# [8] = target: 5'-AMP-activated protein kinase catalytic subunit alpha-1 (Homo sapiens) (UniProt Q13131); settings: at 0.1 µM
# Chain of 5'-AMP-activated protein kinase catalytic subunit alpha-1 (Homo sapiens) (Q13131 whole entry, looked up): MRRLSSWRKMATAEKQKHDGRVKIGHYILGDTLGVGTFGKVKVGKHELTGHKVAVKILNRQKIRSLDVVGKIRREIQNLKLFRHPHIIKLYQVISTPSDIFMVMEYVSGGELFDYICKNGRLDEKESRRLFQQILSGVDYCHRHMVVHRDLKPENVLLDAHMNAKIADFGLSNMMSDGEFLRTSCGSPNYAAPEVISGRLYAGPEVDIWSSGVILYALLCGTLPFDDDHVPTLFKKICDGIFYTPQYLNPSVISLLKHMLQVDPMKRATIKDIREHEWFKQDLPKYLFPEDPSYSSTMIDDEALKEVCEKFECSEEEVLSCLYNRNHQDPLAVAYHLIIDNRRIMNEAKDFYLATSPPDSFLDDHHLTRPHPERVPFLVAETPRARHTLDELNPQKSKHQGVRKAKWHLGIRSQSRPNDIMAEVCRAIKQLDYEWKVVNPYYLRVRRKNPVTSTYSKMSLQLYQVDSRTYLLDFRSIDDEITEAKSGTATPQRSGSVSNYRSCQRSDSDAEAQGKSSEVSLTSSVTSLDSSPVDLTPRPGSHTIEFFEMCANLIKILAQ
# [9] = target: 5'-AMP-activated protein kinase catalytic subunit alpha-1 (Homo sapiens) (UniProt Q13131); settings: at 1 µM
# [10] = target: 5'-AMP-activated protein kinase catalytic subunit alpha-2 (Homo sapiens) (UniProt P54646); settings: at 0.1 µM
# Chain of 5'-AMP-activated protein kinase catalytic subunit alpha-2 (Homo sapiens) (P54646 whole entry, looked up): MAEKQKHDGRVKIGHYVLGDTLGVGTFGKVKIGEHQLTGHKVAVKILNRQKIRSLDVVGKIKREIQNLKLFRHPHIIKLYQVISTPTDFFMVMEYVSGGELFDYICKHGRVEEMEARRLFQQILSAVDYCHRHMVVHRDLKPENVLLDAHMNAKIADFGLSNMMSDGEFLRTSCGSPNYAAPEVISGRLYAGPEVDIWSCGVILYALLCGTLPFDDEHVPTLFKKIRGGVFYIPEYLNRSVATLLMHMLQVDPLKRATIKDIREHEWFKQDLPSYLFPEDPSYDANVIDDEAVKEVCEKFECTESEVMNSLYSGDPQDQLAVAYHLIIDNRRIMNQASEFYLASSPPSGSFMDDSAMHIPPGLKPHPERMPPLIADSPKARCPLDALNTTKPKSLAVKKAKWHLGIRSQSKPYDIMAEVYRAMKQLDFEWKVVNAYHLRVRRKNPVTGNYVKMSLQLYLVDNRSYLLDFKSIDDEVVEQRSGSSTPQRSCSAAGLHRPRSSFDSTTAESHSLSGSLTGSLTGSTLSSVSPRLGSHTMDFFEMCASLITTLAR
# [11] = target: 5'-AMP-activated protein kinase catalytic subunit alpha-2 (Homo sapiens) (UniProt P54646); settings: at 1 µM
# [12] = target: T4, NUAK family SNF1-like kinase 1 (Homo sapiens) (UniProt O60285); settings: at 0.1 µM
# T4 sequence (whole entry): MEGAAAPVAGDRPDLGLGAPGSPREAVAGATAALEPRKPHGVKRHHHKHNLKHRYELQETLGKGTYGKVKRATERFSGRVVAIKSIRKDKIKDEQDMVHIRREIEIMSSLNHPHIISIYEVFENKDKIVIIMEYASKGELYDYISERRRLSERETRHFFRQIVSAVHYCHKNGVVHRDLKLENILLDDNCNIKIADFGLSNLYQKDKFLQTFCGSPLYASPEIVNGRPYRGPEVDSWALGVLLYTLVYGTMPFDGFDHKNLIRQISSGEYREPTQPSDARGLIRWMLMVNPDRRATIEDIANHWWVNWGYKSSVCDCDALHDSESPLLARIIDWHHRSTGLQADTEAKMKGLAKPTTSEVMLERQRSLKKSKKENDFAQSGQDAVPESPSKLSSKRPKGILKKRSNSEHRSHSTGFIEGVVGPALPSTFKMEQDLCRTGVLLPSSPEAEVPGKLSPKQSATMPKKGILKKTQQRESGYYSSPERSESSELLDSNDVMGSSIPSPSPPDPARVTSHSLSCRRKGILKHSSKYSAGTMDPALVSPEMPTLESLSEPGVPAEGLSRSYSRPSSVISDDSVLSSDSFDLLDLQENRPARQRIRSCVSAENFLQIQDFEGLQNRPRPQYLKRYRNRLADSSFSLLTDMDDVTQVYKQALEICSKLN
# [13] = target: T4, NUAK family SNF1-like kinase 1 (Homo sapiens); settings: at 1 µM
# [14] = target: T5, Serine/threonine-protein kinase BRSK1 (Homo sapiens) (UniProt Q8TDC3); settings: at 0.1 µM
# T5 sequence (whole entry): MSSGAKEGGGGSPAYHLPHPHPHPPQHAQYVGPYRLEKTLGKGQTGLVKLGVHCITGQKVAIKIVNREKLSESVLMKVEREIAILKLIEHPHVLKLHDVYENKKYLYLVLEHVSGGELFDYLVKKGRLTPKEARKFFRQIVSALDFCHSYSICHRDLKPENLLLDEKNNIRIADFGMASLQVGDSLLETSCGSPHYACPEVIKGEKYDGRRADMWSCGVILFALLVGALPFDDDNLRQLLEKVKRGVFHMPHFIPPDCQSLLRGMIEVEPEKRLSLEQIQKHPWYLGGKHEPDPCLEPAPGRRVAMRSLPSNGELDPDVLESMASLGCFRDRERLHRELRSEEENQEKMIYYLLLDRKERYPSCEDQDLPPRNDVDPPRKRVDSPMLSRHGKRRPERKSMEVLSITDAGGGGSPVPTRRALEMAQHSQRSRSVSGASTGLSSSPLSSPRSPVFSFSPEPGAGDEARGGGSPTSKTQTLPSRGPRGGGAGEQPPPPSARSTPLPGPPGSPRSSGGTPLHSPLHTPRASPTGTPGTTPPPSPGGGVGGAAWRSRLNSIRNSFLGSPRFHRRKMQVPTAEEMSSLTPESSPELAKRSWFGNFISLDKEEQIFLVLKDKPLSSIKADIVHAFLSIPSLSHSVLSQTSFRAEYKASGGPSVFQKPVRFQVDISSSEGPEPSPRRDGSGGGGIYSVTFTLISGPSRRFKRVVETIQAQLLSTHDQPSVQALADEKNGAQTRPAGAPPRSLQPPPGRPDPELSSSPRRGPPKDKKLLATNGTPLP
# [15] = target: T5, Serine/threonine-protein kinase BRSK1 (Homo sapiens); settings: at 1 µM
# [16] = target: T6, Serine/threonine-protein kinase BRSK2 (Homo sapiens) (UniProt Q8IWQ3); settings: at 0.1 µM
# T6 sequence (whole entry): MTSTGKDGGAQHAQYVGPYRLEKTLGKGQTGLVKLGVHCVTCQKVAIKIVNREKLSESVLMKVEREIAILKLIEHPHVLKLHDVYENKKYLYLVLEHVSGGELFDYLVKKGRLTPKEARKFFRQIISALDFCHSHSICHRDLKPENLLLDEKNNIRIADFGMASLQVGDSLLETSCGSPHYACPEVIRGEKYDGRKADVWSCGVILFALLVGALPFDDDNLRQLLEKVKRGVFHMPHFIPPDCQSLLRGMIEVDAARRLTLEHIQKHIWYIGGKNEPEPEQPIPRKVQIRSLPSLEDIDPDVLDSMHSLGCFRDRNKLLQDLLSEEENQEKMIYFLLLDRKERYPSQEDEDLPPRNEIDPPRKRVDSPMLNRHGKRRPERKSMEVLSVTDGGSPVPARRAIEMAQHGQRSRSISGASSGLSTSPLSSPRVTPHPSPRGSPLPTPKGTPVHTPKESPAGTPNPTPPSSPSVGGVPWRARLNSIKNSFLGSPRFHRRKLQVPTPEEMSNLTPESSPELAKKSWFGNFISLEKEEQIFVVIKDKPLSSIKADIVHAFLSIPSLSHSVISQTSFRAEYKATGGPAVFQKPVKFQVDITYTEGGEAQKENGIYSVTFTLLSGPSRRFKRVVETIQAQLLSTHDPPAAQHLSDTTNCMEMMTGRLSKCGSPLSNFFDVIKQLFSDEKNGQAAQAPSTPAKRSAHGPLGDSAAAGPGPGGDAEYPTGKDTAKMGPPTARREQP
# [17] = target: T6, Serine/threonine-protein kinase BRSK2 (Homo sapiens); settings: at 1 µM
# [18] = target: Calcium/calmodulin-dependent protein kinase type 1D (Homo sapiens) (UniProt Q8IU85); settings: at 0.1 µM
# Chain of Calcium/calmodulin-dependent protein kinase type 1D (Homo sapiens) (Q8IU85 whole entry, looked up): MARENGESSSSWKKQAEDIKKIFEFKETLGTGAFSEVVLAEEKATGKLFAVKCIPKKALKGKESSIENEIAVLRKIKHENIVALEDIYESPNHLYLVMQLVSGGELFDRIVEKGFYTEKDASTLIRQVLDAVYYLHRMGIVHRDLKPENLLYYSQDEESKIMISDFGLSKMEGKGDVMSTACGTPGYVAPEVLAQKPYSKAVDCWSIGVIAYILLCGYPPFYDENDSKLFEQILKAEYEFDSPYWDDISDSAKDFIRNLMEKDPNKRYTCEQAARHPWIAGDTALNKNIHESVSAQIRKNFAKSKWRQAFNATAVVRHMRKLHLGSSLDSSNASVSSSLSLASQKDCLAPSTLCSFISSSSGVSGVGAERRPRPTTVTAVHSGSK
# [19] = target: Calcium/calmodulin-dependent protein kinase type 1D (Homo sapiens) (UniProt Q8IU85); settings: at 1 µM
# [20] = target: Calcium/calmodulin-dependent protein kinase type II subunit alpha (Homo sapiens) (UniProt Q9UQM7); settings: at 0.1 µM;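 note: reported values are averages (mean inhibition of CAMK2A)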
# Chain of Calcium/calmodulin-dependent protein kinase type II subunit alpha (Homo sapiens) (Q9UQM7 whole entry): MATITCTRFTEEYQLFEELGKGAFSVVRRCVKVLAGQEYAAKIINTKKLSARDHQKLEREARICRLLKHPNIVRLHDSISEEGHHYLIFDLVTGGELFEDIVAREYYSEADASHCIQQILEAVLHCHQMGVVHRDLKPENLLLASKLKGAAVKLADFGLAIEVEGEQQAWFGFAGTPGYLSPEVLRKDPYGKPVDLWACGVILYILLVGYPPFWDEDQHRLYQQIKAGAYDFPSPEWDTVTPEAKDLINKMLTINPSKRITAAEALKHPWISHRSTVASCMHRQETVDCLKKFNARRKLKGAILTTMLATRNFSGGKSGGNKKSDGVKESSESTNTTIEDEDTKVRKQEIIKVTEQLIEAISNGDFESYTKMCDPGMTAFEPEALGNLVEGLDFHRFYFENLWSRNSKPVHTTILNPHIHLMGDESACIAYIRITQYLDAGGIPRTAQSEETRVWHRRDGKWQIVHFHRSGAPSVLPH
# Chain of Ribosomal protein S6 kinase alpha-6 (Homo sapiens) (Q9UK32 whole entry): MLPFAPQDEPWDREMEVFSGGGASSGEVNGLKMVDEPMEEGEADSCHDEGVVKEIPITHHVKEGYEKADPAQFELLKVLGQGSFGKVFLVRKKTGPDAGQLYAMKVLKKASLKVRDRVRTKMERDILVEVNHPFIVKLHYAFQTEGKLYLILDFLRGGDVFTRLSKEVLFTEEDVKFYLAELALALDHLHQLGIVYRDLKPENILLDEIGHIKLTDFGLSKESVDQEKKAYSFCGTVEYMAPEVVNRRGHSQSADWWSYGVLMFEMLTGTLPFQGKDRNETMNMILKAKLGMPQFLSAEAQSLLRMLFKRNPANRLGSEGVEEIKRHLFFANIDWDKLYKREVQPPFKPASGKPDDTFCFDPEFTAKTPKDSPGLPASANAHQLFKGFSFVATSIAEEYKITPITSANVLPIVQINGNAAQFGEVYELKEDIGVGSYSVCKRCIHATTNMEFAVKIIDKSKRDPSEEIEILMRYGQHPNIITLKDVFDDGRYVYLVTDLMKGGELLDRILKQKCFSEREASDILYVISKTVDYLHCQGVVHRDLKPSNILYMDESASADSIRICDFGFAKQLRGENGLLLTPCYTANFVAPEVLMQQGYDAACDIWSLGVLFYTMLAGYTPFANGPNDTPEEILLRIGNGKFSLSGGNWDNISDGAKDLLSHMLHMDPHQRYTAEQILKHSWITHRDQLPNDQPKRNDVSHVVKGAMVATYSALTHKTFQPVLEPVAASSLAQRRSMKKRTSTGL
Structure (SMILES),inhibition [1] [%],inhibition [2] [%],inhibition [3] [%],inhibition [4] [%],inhibition [5] [%],inhibition [6] [%],inhibition [7] [%],inhibition [8] [%],inhibition [9] [%],inhibition [10] [%],inhibition [11] [%],inhibition [12] [%],inhibition [13] [%],inhibition [14] [%],inhibition [15] [%],inhibition [16] [%],inhibition [17] [%],inhibition [18] [%],inhibition [19] [%],inhibition [20] [%]
CCn1c(-c2nonc2N)nc2cncc(C(=O)N3CC[C@H](N)C3)c21,25,7.33,29.4,6.54,44.6,19.6,68.1,4.01,6.61,4.72,6.01,0.02,0.59,1.37,2.48,0.94,6.07,1.79,0.54,3.71
CS(=O)(=O)Nc1ccc(N/C=C2\C(=O)Nc3ccccc32)cc1,11,0.01,12.3,-2.1,1.93,-3.12,-0.79,0.57,12,-0.35,4.21,12.6,43.9,2.83,16.5,4.09,30.6,-1.16,0.24,-3.83
Cc1nn(C)c2cc(N(C)c3ccnc(Nc4cccc(S(N)(=O)=O)c4)n3)ccc12,6.01,3.21,3.89,-0.4,5.81,3.28,6.89,1.01,1.93,2.68,3.54,20.6,64.2,1.45,0.63,0.72,4.4,0.85,3.14,1.6
CCCN1CCC(Oc2cc(Nc3nc(Nc4cccc(F)c4C(N)=O)c4cc[nH]c4n3)c(OC)cc2Cl)CC1,4.14,0.54,0.96,0.41,1.93,-0.88,-2.21,3.28,8.12,1.83,6.28,7.21,9.7,0.4,-0.28,-0.51,0.24,3.19,23.1,0.13
NS(=O)(=O)c1cccc(-c2ccc3c(NC(=O)C4CC4)n[nH]c3c2)c1,0.54,1.71,2.69,3.21,-4.4,0.09,0.67,-0.48,0.34,3.53,-0.49,0.7,1.95,6.3,41.3,12.6,51.8,-0.5,-0.98,-4.43
